About 83,000 compounds went through this panel and 20% of them were active in at least one assay; those are over-represented in the sample as a whole.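 In brief: 96-well plates, 48 h treatment, single concentration, percent growth endpoint.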 Unmarked numbers belong to inactive results. The source made the active and inactive calls. Rule for the calls: active = growth percent below 10; inactive = the rest.
Tests used:
Assay in all cases: NCI-60 one-dose screen, 48 h (100 = growth as untreated, 0 = no growth, -100 = all killed)
Settings in all cases: 10 µM unless noted
NCI-H23 lung = system: NCI-H23 lung
NCI-H226 lung = system: NCI-H226 lung
NCI-H322M lung = system: NCI-H322M lung
HOP-62 NSCLC = system: HOP-62 NSCLC
NCI-H460 lung = system: NCI-H460 lung
HOP-92 NSCLC = system: HOP-92 NSCLC
NCI-H522 lung = system: NCI-H522 lung
A549/ATCC NSCLC = system: A549/ATCC NSCLC
786-0 renal = system: 786-0 renal
COLO 205 colon = system: COLO 205 colon

| Compound | growth (NCI-H23 lung) | growth (NCI-H226 lung) | growth (NCI-H322M lung) | growth (HOP-62 NSCLC) | growth (NCI-H460 lung) | growth (HOP-92 NSCLC) | growth (NCI-H522 lung) | growth (A549/ATCC NSCLC) | growth (786-0 renal) | growth (COLO 205 colon) |
| --- | --- | --- | --- | --- | --- | --- | --- | --- | --- | --- |
| Cc1cc(-c2nnc(/C=C/c3ccc4c(c3)OCO4)o2)n[nH]1 | 77.7% | 95.2% | 66.5% | 78.5% | 84.3% | 80.7% | 15.2% | 58.7% | 97.2% | 61.6% |
| CCN(C)CCCOc1ccc(/C(=C(\C)Cc2cccc(OC)c2)c2ccc(OC(C)=O)cc2)cc1 | 93.9% | 86.2% | 98.5% | 97% | 105% | 99.2% | 94.3% | 104% | 101% | 107% |
| CC(C)NC(=O)OCC#CCOC(=O)NC(C)C | 99.6% | 106% | 86.8% | 104% | 108% | 105% | 89.1% | 96.7% | 102% | 106% |
| O=C(c1ccc(C(F)(F)F)c(Cl)c1)N(Cc1ccc(Cl)cc1)c1ccc(-c2cc(C(F)(F)F)[nH]n2)c(O)c1 | 6.5% (active) | -5.3% (active) | 14.4% | -4.7% (active) | 6.77% (active) | -15.6% (active) | -1.27% (active) | 12.8% | 3.06% (active) | -73.8% (active) |
| COc1cccc(/C=N/N=C(N)N)c1 | 103% | 98.3% | 114% | 104% | 111% | 91.1% | 97.4% | 102% | 117% | 109% |
| O=C1/C(=C\c2cccn2Cc2ccc(Cl)cc2)c2ccccc2N1c1c(Cl)cccc1Cl | 86.3% | 59.3% | 68.6% | 98.6% | 94% | 74.8% | 76.6% | 67.2% | 81.7% | 93.6% |
| CC(=O)c1cccc(Nc2ncnc3ccc(NC(=O)c4ccco4)cc23)c1 | 88.7% | 87.6% | 102% | 113% | 96.1% | 71.7% | 83.3% | 90.4% | 89.5% | 98.5% |
| CN1CCN(Cc2ccc(NC(=O)c3cncc(C#Cc4ncc5ccccn45)c3)cc2C(F)(F)F)CC1 | 9.22% (active) | -8.28% (active) | 33.3% | 16.4% | 5.79% (active) | -1.18% (active) | 18.4% | 7.74% (active) | 3.06% (active) | -26.5% (active) |
| C[C@@H](C[C@H](CC1CC1)c1ccccc1)c1ccc2ccccc2c1 | 100% | 109% | 101% | 104% | 100% | 102% | 95.2% | 98.2% | 101% | 109% |
| CC(=O)OC1Oc2cc(C)c(C)cc2-c2oc(=O)c(-c3ccc(F)cc3)cc21 (stereo not given) | 65.2% | 102% | 113% | 77.8% | 38% | 80% | 14.7% | 52.5% | 56.3% | 79.2% |
| COc1cc(C2=NOC(c3cc(OC)c(OC)c(OC)c3)C2)ccc1OCCCCOc1cc2c(cc1OC)C(=O)N1CCC[C@H]1C=N2 (stereo not given in full) | -15.9% (active) | 9.32% (active) | -6.38% (active) | 9.48% (active) | -29.6% (active) | -29.3% (active) | -41.7% (active) | 6.75% (active) | -4.62% (active) | -78% (active) |
| Cc1cc(C)c([O-])c(CN(C)CCN(C)Cc2cc(C)cc(C)c2[O-])c1.O=C([O-])c1cccc(C(=O)[O-])n1.[Ti+4] | 10.4% | 31% | 8.44% (active) | 12.5% | -68.7% (active) | -53.1% (active) | -47% (active) | 23.3% | 11.9% | 2.03% (active) |
| CCCC(CCC)NCC(O)c1cc(-c2ccc(C(F)(F)F)cc2)nc(C(F)(F)F)c1 (stereo not given) | -59.4% (active) | -69.5% (active) | 0.686% (active) | -64.8% (active) | -60.1% (active) | -71.5% (active) | -77.5% (active) | -59.6% (active) | -61.5% (active) | -83.5% (active) |
| CC(=O)Nc1nonc1-c1nc2ccccc2n1Cc1ccc(C(C)(C)C)cc1 | 86.7% | 76.6% | 83% | 101% | 79.3% | 57.1% | 85.1% | 72.2% | 70.2% | 98.5% |
| CCCCCCCCCCCCCCCCCC1=NC(C)(C)CN1C(C)(C)CO | -14.5% (active) | 22.9% | 16.3% | -100% (active) | -100% (active) | -6.66% (active) | -84.8% (active) | -93.8% (active) | -37.5% (active) | -99.8% (active) |
| Cc1cc(C)cc(NC(=O)Cn2nncc2CN2C(=O)CSC2=O)c1 | 97.5% | 104% | 109% | 102% | 107% | 124% | 94.5% | 102% | 108% | 108% |
| Clc1ccccc1Nc1nnc(-c2ccncc2)s1 | 102% | 101% | 93.7% | 118% | 99.7% | 93.9% | 98.6% | 95% | 80.2% | 114% |
| Fc1ccc2nc(-c3ccc(-c4noc(-c5ccc(Cl)cc5)n4)cc3)[nH]c2c1 | 104% | 97.1% | 107% | 103% | 103% | 105% | 87.1% | 100% | 86.5% | 116% |
| O=C(C(=O)c1cccnc1)c1cccnc1 | 98.8% | 115% | 117% | 98.4% | 111% | 103% | -0.192% (active) | 111% | 101% | 174% |
| Clc1ccc(Nc2ncnc3c2sc2ncccc23)c(Cl)c1 | 14.9% | 43.6% | 45.1% | 1.95% (active) | 10.1% | 22.3% | 31.8% | 26.8% | 17.2% | 27.6% |
| COc1ccc(/C(=C\c2ccc3c(c2)OCO3)C(=O)Nc2nc3ccc(F)cc3s2)cc1OC | 93.2% | 87.1% | 87.3% | 92.8% | 105% | 93.6% | 94.2% | 99.7% | 92.1% | 106% |
| Cc1c(C)c(C)c([N+](=O)[O-])c([N+](=O)[O-])c1C | 107% | 104% | 116% | 103% | 108% | 69% | 98.7% | 93.4% | 93.6% | 115% |
| COCCOCCOCc1n(Cc2ccc3ccccc3n2)c2ccccc2[n+]1Cc1ccc2ccccc2c1 | 1.03% (active) | 28.1% | 26.8% | 11.7% | 7.94% (active) | -18.2% (active) | 0.793% (active) | 22.5% | 21.2% | -73.3% (active) |
| CCN(CC)CCC(CNc1ccnc2cc(Cl)ccc12)c1ccc(O)cc1 (stereo not given) | 91.3% | 102% | 72.7% | 87.4% | 54.2% | 53.3% | 97.9% | 97.8% | 92.3% | 71.5% |
| O=C1C2=C(C(=O)c3c(O)ccc(O)c31)N(c1ccc(N3CCOCC3)nc1)Cc1ccccc1O2 | -33.8% (active) | 0% (active) | -14.6% (active) | -13% (active) | -32.6% (active) | -66.1% (active) | -47.3% (active) | -23.2% (active) | -83.7% (active) | -67.5% (active) |
| COc1ccc(C(=O)C(C#N)c2cc(OC)c(OC)c(OC)c2)cc1 (stereo not given) | 113% | 99.4% | 105% | 109% | 107% | 83.6% | 85.2% | 98.1% | 97.6% | 106% |
| CCCCCCCCCCCCCC[N+](C)(C)CCCCCCCCCCCCCC | 70.3% | 72.9% | 98.7% | 86.2% | 74.3% | 8.4% (active) | 47.3% | 55.3% | 63.4% | 66% |

— PubChem BioAssay (NCI)
